Test results taken from PubChem BioAssay (Tox21).
Results filed as inconclusive are left out. A number with no mark means an inactive call. Active and inactive are the calls of the source. Calls come from the whole dose curve.
% is set by controls: 0 for no effect and ±100 for the full control effect; potency is the fitted concentration of half-maximal effect.

The molecules below were run against Retinoic acid receptor RXR-alpha (Homo sapiens) (UniProt P19793) (assay: qHTS assay to identify small molecule agonists of the RXR signaling pathway (AID 1159527; note: nearly all actives have a fitted effect of over 35% in size)). Details: HEK293T RXRa-UAS-bla, beta-lactamase ratio, 16 h; series mostly up to 76.8 µM; activation: at the top concentration.
Sequence of Retinoic acid receptor RXR-alpha (Homo sapiens) (P19793 whole entry, looked up): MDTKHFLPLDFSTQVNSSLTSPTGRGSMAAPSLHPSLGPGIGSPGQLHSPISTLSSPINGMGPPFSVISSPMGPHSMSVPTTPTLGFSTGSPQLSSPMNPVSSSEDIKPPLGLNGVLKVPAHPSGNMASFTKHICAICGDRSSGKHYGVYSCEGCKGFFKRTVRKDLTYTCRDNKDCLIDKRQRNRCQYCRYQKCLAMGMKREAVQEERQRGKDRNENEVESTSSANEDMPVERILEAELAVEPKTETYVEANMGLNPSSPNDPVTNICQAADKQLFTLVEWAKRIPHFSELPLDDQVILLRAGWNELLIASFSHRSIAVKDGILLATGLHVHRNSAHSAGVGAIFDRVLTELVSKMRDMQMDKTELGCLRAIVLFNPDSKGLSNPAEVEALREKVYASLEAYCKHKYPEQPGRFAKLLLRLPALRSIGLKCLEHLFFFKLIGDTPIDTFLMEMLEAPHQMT
Summary of the method: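 Agonist-mode beta-lactamase reporter assay: HEK 293T RXR-alpha-UAS-bla cells treated 16 hr at 37 C with compounds, 9-cis retinoic acid as positive control. LiveBLAzer FRET substrate, 405 nm excitation, 460/530 nm emission.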
Cn1ccc2cc3c(cc21)CCN3C(=O)Nc1cccnc1 showed an activation of 14.3% [at 15.8 µM]. O=C(O)Cc1cc(I)c(Oc2cc(I)c(O)c(I)c2)c(I)c1 was tested, and the Potency was 15.2 µM (active). CCCCCCCCC=O was tested, and the “activation” value was 0.0451%. Oc1cc(O)c2c(c1)O[C@H](c1ccc(O)c(O)c1)[C@H](O)C2 was tested, and the “activation” value was 10.7% [at 35.3 µM]. In the case of N#CCc1ccccc1[N+](=O)[O-], the “activation” value is reported as -12.1%. In the case of CCCCCCCCCCCCI, the “activation” value is reported as 0.775%. COc1ccc(NC(C)=O)cc1 was tested, and the “activation” value was -7.62%. With NC1CCN(c2cccc(Cl)n2)CC1 the “activation” value was -10.8% [at 35.3 µM]. In the case of C1C2OC2C2C1C1CC2C2OC12 (stereo not given), the “activation” value is reported as 4.61%. CCC(=O)c1cccc(Cl)c1 was tested, and the “activation” value was 6.92%. In the case of O=S(=O)(c1cccc2cnccc12)N1CCCNCC1, the “activation” value is reported as -14% [at 35.3 µM]. OCCCCCCO was tested, and the “activation” value was -2.66%. With Cc1ccccc1Br the “activation” value was 8.13%. C=CC(=O)OCCCCCC was tested, and the “activation” value was 1.23%. For C(=C(c1ccccc1)c1ccccc1)c1ccccc1, the “activation” value was 2.39%. For COC(=O)c1ccc(C(=O)OC)c(C(=O)OC)c1, the “activation” value was -15.9%. In the case of CCCCCC[C@@H](CCC)C(=O)O, the “activation” value is reported as -18.9% [at 35.3 µM]. CCCCc1ccc2cccc(S(=O)(=O)O)c2c1 was tested, and the “activation” value was 0.467%. For O=c1[nH]c2ccccc2c(=O)n1CCCl, the “activation” value was 2.05% [at 35.3 µM]. For COC(=O)C1=C(C)NC(C)=C(C(=O)OCC(C)=O)C1c1ccccc1[N+](=O)[O-] (stereo not given), the “activation” value was 2.04% [at 35.3 µM]. With CCN1CCCC1CNC(=O)c1cc(S(N)(=O)=O)ccc1OC (stereo not given) the Potency was 43.6 µM (active). For COc1ccc(N=[N+]([O-])c2ccc(OC)cc2)cc1, the “activation” value was -5.55%. CC1=CC(=O)CCC1 was tested, and the “activation” value was 0.136%. CC(C)c1cccc(C(C)C)c1N was tested, and the “activation” value was 9.92%. Cc1c(C)n(CCN(C)C)c2ccc(C(=O)OCCN(C)C)cc12 was tested, and the “activation” value was -8.27% [at 35.3 µM].
